From PubChem BioAssay (NCATS) come the findings set out here.

“And” between values parts separate entries of the source, which are not always exact repeats. Identical values can stand only once. Results filed as inconclusive are left out. More than one record can exist for a structure, and the calls need not agree. The source made the active and inactive calls. Unless noted, calls come from the whole dose curve.

The target of experiment [1] is Peroxisome proliferator-activated receptor gamma (Homo sapiens) (UniProt P37231). The experiment can be described thus: qHTS assay for small molecule agonists of peroxisome proliferator-activated receptor gamma signaling (AID 588536; active = well fitted curve in the direction sought with a large enough effect in the signal ratio, with a control signal flat, not every such curve was filed as active; the % refers to the signal ratio;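 note: 0% = DMSO basal wells and 100% = rosiglitazone at 2 µM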). The settings on record: HEK293 PPARg-UAS-bla, beta-lactamase ratio, 16 h, percent of rosiglitazone response, DMSO as zero; series mostly up to 76.7 µM. A digest of the protocol:
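PPAR-gamma-UAS-bla HEK293 cells in medium with 1% charcoal/dextran-treated FBS were exposed to compounds for 16 h at 37 C. Beta-lactamase activity was read with CCF4 substrate (405 nm excitation, 460/530 nm emission).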
(Quantitative high-throughput screening tests each substance at several concentrations.)

Experiment [2] has as its target Vitamin D3 receptor (Homo sapiens) (UniProt P11473). The experiment can be described thus: qHTS assay for small molecule antagonists of vitamin D receptor signaling (AID 588541). Note: potency is the fitted concentration of half-maximal effect. The settings on record: HEK293T VDR-UAS-bla, beta-lactamase ratio, antagonist mode; series mostly up to 76.7 µM. A digest of the protocol: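 VDR-UAS-bla HEK293T cells (2000/well, 2% charcoal-stripped FBS) were treated with titrated compounds plus 1-alpha,25-dihydroxyvitamin D3 (50 nM or 3 nM final) for 16 h at 37 C. CCF4 beta-lactamase fluorescence was read; Hill fits gave IC50.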

For experiment [3] the target is unchanged. Briefly: qHTS assay for small molecule agonists of vitamin D receptor signaling (AID 588543).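 Note: 0% = DMSO basal and 100% = reference agonist control.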 The settings on record: HEK293T VDR-UAS-bla, beta-lactamase ratio, 16 h; series mostly up to 76.8 µM. The gist of the method:
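Agonist-mode beta-lactamase reporter: HEK293T VDR-UAS-bla cells in charcoal-stripped 2% FBS, compound series 16 h 37 C, CCF4 2 h RT. EC50 from Hill fit, scaled against DMSO and 50 nM calcitriol control.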

Experiment [4] has as its target Thyroid hormone receptor beta (Homo sapiens) (UniProt P10828). Briefly: qHTS assay for small molecule agonists of thyroid hormone receptor beta signaling (AID 588545).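 Note: 0% = DMSO only and 100% = 10 nM T3.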 The following applies: TR-UAS-bla GripTite HEK 293, beta-lactamase ratio, agonist mode, 18 h, percent of T3 response, DMSO as zero; series mostly up to 76.7 µM. The gist of the method:
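Beta-lactamase reporter activity under TR response element control is measured in HEK 293 cells after 18 hrs compound exposure. Signal is ratiometric CCF4 fluorescence, 460/530 nm.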

Experiment [5] can be described thus: qHTS assay for small molecule antagonists of retinoid X receptor alpha signaling (AID 588546; active = well fitted inhibition curve with a large enough effect in the signal ratio, with a control signal flat, not every such curve was filed as active; the % refers to the signal ratio;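 note: cells stimulated with 9-cis-retinoic acid as agonist; % is set by controls: 0 for no effect and ±100 for the full control effect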). The settings on record: HEK293T RXRa-UAS-bla, beta-lactamase ratio, antagonist mode; measured here: W530 green channel, cytotoxicity proxy. The gist of the method:
(§1)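 Beta-lactamase reporter inhibition, read as CCF4 fluorescence ratio (ex 405, em 460/530 nm) after 2 h at RT. HEK293T UAS-bla cells, 2500/well, were stimulated with 9-cis-RA at 500 or 100 nM final alongside test compound for 18 h at 37 C.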

Experiment [6] deals with Retinoic acid receptor RXR-alpha (Homo sapiens) (UniProt P19793). Described as above. The following applies: HEK293T RXRa-UAS-bla, beta-lactamase ratio, antagonist mode. The gist of the method:
as §1

The target of experiment [7] is Thyroid hormone receptor beta (Homo sapiens) (UniProt P10828). The experiment can be described thus: qHTS assay for small molecule antagonists of thyroid hormone receptor beta signaling (AID 588547; active = well fitted inhibition curve with a large enough effect in the signal ratio, with a control signal flat, not every such curve was filed as active; the % refers to the signal ratio;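 note: cells stimulated with 0.4 nM T3 agonist during compound exposure; % is set by controls: 0 for no effect and ±100 for the full control effect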). The settings on record: TR-UAS-bla HEK293, beta-lactamase ratio, antagonist mode, 18 h. The gist of the method:
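TR-UAS-bla GripTite HEK293 cells in 2% charcoal/dextran FBS medium were preincubated 4 h at 37 C, given compound (0.59 nM to 92 uM) plus 0.4 nM T3 (final) for 18 h, then CCF4 for 2 h at RT; Hill fit gave IC50.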

Experiment [8] has as its target Voltage-gated inwardly rectifying potassium channel KCNH2 (Homo sapiens) (UniProt Q12809). The experiment can be described thus: qHTS Assay for Small Molecule Inhibitors of the Human hERG Channel Activity (AID 588834; active = well fitted curve in the direction sought with a large enough effect; an effect the other way counts as inactive or inconclusive;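 note: lower thallium flux fluorescence means stronger hERG block; nearly all actives have a fitted effect of over 50% in size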; note: potency is the fitted concentration of half-maximal effect). The settings on record: U2OS BacMam hERG, FluxOR thallium flux fluorescence; series mostly up to 46.1 µM. A digest of the protocol: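 Kinetic FDSS fluorescence; U2OS + hERG BacMam (~100 virus particles/cell); FluxOR Tl+ flux; ~10 min cpd; AC50 (Hill).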

Experiment [9] concerns the target Luciferin 4-monooxygenase (Photinus pyralis) (UniProt P08659). Briefly: Biochemical firefly luciferase enzyme assay for NPC (AID 624030; active = well fitted curve in the direction sought with a large enough effect; an effect the other way counts as inactive or inconclusive;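 note: purified P. pyralis luciferase at 10 nM with luciferin and ATP substrate; 0% = DMSO and -100% = full luciferase inhibition by PTC124 control; nearly all actives have a fitted effect of over 70% in size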). The settings on record: purified P. pyralis luciferase, luminescence, 5 min; series mostly up to 58.6 µM. The gist of the method: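 Counter-screen for direct inhibition of the luciferase enzyme by approved-drug library compounds, run at 10 nM enzyme in 50 mM Tris acetate (final). Luminescence was read within 5 min of enzyme-buffer addition and normalized to PTC124 versus DMSO (0%).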

The nature of experiment [10]: S16 Schwann cell viability assay (CellTiter-Glo assay) (AID 624031; active = well fitted curve in the direction sought with a large enough effect; an effect the other way counts as inactive or inconclusive; note: nearly all actives have a fitted effect of over 70% in size; note: potency is the fitted concentration of half-maximal effect). The following applies: S16 rat Schwann cells viability, 24 h; series mostly up to 57.5 µM. The gist of the method:
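Native S16 Schwann cells (rat), serum-containing medium, overnight attachment then 24 h drug exposure at 37 °C/5% CO2. CellTiter-Glo ATP signal; normalized to cell-free and vehicle wells.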

Experiment [11] can be described thus: S16 Schwann cell PMP22 intronic element beta-lactamase assay (AID 624044). Note: nearly all actives have a fitted effect of over 15% in size. Note: potency is the fitted concentration of half-maximal effect. The following applies: S16 rat Schwann cells, PMP22 element beta-lactamase FRET, 24 h; series mostly up to 38.3 µM. A digest of the protocol: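 Rat S16 Schwann cells with beta-Lac driven by a PMP22 intronic element, compound-treated 24 h at 37 °C. LiveBLAzer FRET B/G read: 460 nm normalized to potassium clavulanate vs DMSO; 535 nm FRET as viability; concentration-effect curves classified.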

Experiment [12] is described as follows: S16 Schwann cell PMP22 intronic element firefly luciferase assay (AID 624032; active = well fitted curve in the direction sought with a large enough effect; an effect the other way counts as inactive or inconclusive; note: nearly all actives have a fitted effect of over 30% in size; note: potency is the fitted concentration of half-maximal effect). The following applies: S16 rat Schwann cells, PMP22 element FLuc, 24 h; series mostly up to 57.5 µM. The gist of the method:
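Rat S16 Schwann cells stably carrying a PMP22 intronic element-driven Fluc reporter were seeded overnight, then exposed to compounds for 24 h at 37 °C. Luminescence was normalized to PTC124 (positive control) and DMSO (0% activity).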

Experiment [13] addresses Peroxisome proliferator-activated receptor gamma (Homo sapiens) (UniProt P37231). The experiment can be described thus: qHTS assay for small molecule antagonists of peroxisome proliferator-activated receptor gamma signaling (AID 588537; active = well fitted inhibition curve with a large enough effect in the signal ratio, with a control signal flat, not every such curve was filed as active; the % refers to the signal ratio; note: potency is the fitted concentration of half-maximal effect). The settings on record: HEK293 PPARg-UAS-bla, beta-lactamase ratio, antagonist mode; series mostly up to 76.8 µM. The gist of the method:
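We seeded GeneBLAzer HEK293 reporter cells at 3000 per well, allowed 6-6.5 h attachment at 37 C, then co-treated with test compound titrations and 50 nM rosiglitazone overnight (16 h). Inhibition was quantified from 460/530 nm emission ratios.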

Experiment [14] can be described thus: qHTS assay for small molecule agonists of retinoid X receptor alpha signaling (AID 588544). The following applies: HEK293T RXRa-UAS-bla, beta-lactamase reporter, 18 h; 530 nm emission.
The target of experiment [15] is Retinoic acid receptor RXR-alpha (Homo sapiens) (UniProt P19793). Described as above. The settings on record: HEK293T RXRa-UAS-bla, beta-lactamase reporter, 18 h; series mostly up to 76.7 µM.
Experiment [16] has as its target Glutaminase kidney isoform, mitochondrial (Homo sapiens) (UniProt O94925). Briefly: qHTS for Inhibitors of Glutaminase (GLS): LOPAC Validation (AID 624146; active = well fitted curve in the direction sought with a large enough effect; an effect the other way counts as inactive or inconclusive; note: potency is the fitted concentration of half-maximal effect; nearly all actives have a fitted effect of over 60% in size). The settings on record: glutaminase enzyme activity inhibition; series mostly up to 46.1 µM. The gist of the method:
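Glutamate formation by hKGA was monitored fluorometrically using coupled glutamate oxidase, HRP and Amplex Red. Substrate was added as 1 mM L-glutamine solution; incubation was 30 min at RT after an initial read.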

The target of experiment [17] is Glucagon-like peptide 1 receptor (Homo sapiens) (UniProt P43220). The experiment can be described thus: qHTS of GLP-1 Receptor Agonists: LOPAC Validation (AID 624148; active = well fitted curve in the direction sought with a large enough effect; an effect the other way counts as inactive or inconclusive;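 note: 0% is about no effect; higher luminescence signal means agonism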). The settings on record: GLP-1R agonist cell assay; series mostly up to 46.1 µM. A digest of the protocol: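 HEK293 cells stably co-expressing a cAMP-responsive luciferase reporter and a hypersensitive GLP-1R were plated 12 h at 37 °C and exposed to compounds for 4-6 hr at 37 °C, 5% CO2. Luminescence was read 12 min after adding detection reagent.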

Experiment [18] in a line: HTS Assay for Allosteric Antagonists of the Human D2 Dopamine Receptor: Hit Validation in HTRF (AID 624455; active = well fitted curve in the direction sought with a large enough effect; an effect the other way counts as inactive or inconclusive;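 note: stable D1 dopamine receptor cell line scored for blocking the D1 response; % is set by controls: 0 for no effect and ±100 for the full control effect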). The following applies: Cells stably expressing D1 dopamine receptor, inhibition mode; series mostly up to 46.1 µM. The gist of the method:
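Hit validation in cells stably expressing the D1 dopamine receptor, run in HTRF format. Compounds were tested for their ability to inhibit the D1-mediated response.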

Chain of Voltage-gated inwardly rectifying potassium channel KCNH2 (Homo sapiens) (Q12809 whole entry, looked up): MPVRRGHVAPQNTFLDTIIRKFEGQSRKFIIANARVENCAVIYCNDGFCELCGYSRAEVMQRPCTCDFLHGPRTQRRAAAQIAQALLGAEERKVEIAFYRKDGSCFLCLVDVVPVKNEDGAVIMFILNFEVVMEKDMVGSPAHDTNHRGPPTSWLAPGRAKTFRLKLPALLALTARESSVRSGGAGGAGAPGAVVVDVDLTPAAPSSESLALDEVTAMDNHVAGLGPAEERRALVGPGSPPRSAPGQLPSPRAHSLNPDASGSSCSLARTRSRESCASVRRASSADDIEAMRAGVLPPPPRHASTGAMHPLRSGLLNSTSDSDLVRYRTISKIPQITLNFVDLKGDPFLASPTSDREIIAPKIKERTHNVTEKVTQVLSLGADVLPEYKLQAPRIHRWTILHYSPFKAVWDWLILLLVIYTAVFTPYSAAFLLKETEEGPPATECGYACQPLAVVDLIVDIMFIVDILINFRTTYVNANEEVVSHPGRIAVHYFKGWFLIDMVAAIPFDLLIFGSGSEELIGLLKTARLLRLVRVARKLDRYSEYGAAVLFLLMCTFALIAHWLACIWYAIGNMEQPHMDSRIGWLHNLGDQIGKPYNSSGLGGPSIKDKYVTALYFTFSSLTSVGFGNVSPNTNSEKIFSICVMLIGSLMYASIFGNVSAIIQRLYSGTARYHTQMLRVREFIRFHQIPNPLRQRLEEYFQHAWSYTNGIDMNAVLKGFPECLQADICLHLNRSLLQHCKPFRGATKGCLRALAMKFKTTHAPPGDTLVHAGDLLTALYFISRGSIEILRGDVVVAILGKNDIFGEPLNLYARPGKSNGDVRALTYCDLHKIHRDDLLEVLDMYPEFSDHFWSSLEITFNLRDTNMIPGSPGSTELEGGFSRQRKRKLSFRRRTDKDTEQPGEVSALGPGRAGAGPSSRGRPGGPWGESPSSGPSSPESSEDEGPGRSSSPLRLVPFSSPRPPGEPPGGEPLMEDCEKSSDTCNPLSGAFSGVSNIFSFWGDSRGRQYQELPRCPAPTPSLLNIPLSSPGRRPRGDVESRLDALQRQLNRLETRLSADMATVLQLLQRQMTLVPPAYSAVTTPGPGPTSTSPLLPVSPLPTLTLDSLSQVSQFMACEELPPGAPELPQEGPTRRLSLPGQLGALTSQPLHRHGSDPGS
Chain of Peroxisome proliferator-activated receptor gamma (Homo sapiens) (P37231 whole entry, looked up): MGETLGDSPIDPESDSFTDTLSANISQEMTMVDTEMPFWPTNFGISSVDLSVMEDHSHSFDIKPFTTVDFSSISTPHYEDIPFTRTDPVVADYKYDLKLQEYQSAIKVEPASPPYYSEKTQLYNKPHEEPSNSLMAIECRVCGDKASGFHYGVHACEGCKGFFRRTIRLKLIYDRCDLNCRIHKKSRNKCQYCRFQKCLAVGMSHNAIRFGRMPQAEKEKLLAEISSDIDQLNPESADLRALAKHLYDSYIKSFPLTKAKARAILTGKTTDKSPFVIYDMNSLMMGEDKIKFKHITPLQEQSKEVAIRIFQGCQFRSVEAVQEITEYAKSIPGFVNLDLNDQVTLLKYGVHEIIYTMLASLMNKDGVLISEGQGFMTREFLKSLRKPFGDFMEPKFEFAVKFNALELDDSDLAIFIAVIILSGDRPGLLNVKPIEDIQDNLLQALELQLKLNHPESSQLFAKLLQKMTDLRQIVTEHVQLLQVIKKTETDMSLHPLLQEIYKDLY
Chain of Luciferin 4-monooxygenase (Photinus pyralis) (P08659 whole entry, looked up): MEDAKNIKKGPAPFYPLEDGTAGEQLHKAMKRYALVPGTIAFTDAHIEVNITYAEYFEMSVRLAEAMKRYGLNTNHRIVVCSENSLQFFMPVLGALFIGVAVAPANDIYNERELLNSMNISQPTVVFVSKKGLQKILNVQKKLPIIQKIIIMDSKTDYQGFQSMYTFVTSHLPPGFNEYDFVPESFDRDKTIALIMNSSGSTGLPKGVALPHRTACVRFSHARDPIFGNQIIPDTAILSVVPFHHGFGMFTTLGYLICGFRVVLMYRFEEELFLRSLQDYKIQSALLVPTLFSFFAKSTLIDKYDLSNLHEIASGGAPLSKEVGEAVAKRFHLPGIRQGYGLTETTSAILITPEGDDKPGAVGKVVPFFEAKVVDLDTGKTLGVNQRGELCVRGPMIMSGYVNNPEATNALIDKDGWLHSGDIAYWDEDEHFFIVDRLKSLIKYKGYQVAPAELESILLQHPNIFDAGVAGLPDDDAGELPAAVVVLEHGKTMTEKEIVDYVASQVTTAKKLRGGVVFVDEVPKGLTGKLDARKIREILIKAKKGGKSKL
Chain of Thyroid hormone receptor beta (Homo sapiens) (P10828 whole entry, looked up): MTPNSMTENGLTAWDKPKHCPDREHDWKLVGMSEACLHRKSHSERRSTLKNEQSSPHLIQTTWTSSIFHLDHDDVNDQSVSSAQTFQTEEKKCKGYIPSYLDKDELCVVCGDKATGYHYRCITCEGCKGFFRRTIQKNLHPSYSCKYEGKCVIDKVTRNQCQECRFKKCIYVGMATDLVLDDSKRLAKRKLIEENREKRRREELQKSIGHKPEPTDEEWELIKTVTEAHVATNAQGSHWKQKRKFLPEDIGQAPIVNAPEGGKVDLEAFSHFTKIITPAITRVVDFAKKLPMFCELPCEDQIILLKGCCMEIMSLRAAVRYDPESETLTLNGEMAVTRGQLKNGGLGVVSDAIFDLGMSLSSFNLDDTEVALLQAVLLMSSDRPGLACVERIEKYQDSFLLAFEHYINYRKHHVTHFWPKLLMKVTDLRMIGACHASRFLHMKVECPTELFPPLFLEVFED
Chain of Vitamin D3 receptor (Homo sapiens) (P11473 whole entry, looked up): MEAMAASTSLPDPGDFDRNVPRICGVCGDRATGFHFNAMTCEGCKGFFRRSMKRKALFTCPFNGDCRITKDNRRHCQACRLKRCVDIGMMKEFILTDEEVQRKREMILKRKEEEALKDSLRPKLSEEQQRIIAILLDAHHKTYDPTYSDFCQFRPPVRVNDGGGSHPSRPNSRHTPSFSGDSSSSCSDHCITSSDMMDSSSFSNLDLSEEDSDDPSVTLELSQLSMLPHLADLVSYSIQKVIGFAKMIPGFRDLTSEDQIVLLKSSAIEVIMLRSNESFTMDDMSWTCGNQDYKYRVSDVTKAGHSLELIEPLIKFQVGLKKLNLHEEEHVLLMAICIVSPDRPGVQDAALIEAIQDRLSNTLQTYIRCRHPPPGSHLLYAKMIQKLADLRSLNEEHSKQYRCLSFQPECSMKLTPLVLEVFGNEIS
Chain of Retinoic acid receptor RXR-alpha (Homo sapiens) (P19793 whole entry, looked up, canonical isoform): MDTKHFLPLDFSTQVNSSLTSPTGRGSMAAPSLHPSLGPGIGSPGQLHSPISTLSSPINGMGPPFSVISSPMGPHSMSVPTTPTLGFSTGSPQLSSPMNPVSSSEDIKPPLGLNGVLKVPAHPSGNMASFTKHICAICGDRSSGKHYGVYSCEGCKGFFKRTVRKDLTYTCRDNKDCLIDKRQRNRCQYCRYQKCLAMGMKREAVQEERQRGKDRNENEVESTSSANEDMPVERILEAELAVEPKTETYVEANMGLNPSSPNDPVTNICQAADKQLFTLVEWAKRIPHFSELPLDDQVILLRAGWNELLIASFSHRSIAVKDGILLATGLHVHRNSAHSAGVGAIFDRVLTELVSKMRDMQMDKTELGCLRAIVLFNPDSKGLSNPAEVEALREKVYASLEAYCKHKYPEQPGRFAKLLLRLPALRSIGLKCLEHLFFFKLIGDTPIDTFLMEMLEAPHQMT
Chain of Glutaminase kidney isoform, mitochondrial (Homo sapiens) (O94925 whole entry, looked up, canonical isoform): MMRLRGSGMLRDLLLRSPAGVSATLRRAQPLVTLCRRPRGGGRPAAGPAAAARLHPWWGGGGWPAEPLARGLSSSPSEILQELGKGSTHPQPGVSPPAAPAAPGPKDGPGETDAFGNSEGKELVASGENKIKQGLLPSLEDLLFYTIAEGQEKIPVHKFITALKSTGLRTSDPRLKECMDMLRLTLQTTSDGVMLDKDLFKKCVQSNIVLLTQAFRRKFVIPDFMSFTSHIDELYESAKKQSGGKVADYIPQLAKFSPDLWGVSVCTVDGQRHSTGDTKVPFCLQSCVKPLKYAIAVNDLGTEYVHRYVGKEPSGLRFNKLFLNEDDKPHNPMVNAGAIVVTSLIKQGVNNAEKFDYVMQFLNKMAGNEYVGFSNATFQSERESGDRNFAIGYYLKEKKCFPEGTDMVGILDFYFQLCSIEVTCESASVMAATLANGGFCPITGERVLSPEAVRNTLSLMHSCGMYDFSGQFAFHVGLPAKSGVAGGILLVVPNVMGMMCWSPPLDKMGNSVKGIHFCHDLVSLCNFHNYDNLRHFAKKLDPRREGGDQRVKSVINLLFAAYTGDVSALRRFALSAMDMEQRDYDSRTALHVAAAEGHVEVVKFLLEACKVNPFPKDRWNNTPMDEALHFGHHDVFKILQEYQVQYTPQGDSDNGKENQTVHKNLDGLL
Chain of Glucagon-like peptide 1 receptor (Homo sapiens) (P43220 whole entry, looked up): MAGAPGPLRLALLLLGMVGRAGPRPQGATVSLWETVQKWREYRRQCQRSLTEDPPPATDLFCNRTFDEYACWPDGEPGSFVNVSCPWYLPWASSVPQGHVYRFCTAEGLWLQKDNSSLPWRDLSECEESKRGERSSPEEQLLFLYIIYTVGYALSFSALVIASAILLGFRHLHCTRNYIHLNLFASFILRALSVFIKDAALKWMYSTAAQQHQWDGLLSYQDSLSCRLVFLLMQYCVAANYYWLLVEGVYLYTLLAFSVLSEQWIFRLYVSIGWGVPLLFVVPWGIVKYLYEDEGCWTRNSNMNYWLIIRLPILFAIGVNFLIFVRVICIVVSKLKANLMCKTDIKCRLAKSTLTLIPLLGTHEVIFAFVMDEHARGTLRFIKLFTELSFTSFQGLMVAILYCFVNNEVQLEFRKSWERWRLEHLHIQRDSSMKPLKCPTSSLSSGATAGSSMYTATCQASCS

Turning to `[O]=[Cr](=[O])([OH])[O][Cr](=[O])(=[O])[OH]`, the result in experiment [1], in experiment [3] and in experiment [4] was inactive. Moreover, the Potency result in experiment [2], in experiment [8], in experiment [9] and in experiment [11] was “inactive” each time. The max response in experiment [5] is 7.42% and 14.4%; in experiment [6], -10.4% (inactive) and -3.4% (inactive). For the same molecule, the activity change % (negative = inhibition) in [7] was -20.9% (inactive). Moreover, the Potency in experiment [10] is 4.05 µM (active) and 2.87 µM (active).

On to `O=C1C2CC=CCC2C(=O)N1SC(Cl)(Cl)Cl` (centres undefined), for which the result in experiment [1], in [3] and in [4] was inactive. For the same molecule, the max response was -2.91% in experiment [5] and 15% (inactive) in experiment [6]. The Potency in experiment [8] is 25.1 µM (active) and 28.2 µM (active); in experiment [12], 12.8 µM (active); in experiment [11], 22.4 µM (active).

In the case of `O=C(O)C(Cl)(Cl)Cl`, the outcome in [1], in experiment [3] and in experiment [4] was inactive. Moreover, the Potency result in experiment [13], in [2], in experiment [15], in [8], in experiment [10] and in experiment [12] was “inactive” in each case. Also, in experiment [11], the Potency result was “inactive”. For the same molecule, the max response in experiment [14] is -1.61% and -5.9%; in [5], -1.09%; in [6], -6.5% (inactive). Further, the activity change % (negative = inhibition) in experiment [7] is 2.2% (inactive) and 9.95% (inactive).

Take `CC(C)(C)c1cc(O)ccc1O`: the Potency result in [13] is “inactive and 44.7 µM (active)”. The max response in experiment [14] is 23.9% and 27.4%; in experiment [5] it was 10.2% and -11%; in experiment [6], 0.473% (inactive) and -17.4% (inactive). Moreover, the Potency entry in experiment [15], in experiment [8], in experiment [9], in [10] and in experiment [11] was “inactive” each time. In [4], the outcome was inactive.

For `O=C(O)c1cc[c]([Hg][Cl])cc1`, the Potency entry in experiment [13], in experiment [8] and in experiment [18] was “inactive” in each case. The Potency in experiment [2] was 39.8 µM (active); in experiment [16] it was 3.55 µM (active). In addition, the outcome in [3], in experiment [4] and in [17] was inactive. In [7], the activity change % (negative = inhibition) is -18.8% (inactive).

Regarding `ClC1C(Cl)C(Cl)C(Cl)C(Cl)C1Cl` (centres undefined), the result in experiment [1] and in [4] was inactive. The Potency entry in experiment [13], in [15], in experiment [8], in [9], in [10] and in experiment [12] was “inactive” throughout. The Potency result in experiment [11] was “inactive”. The max response was -3.03% [middle of 4 runs] in [14], -10.8% [middle of 4 runs] in experiment [5] and -6.12% (inactive) [middle of 4 runs] in experiment [6]. In addition, the activity change % (negative = inhibition) in [7] was 0.744% (inactive) [middle of 4 runs].

Regarding `N#CN`, the outcome in experiment [1], in experiment [3] and in [4] was inactive. In addition, the Potency result in experiment [13], in [2], in experiment [15], in experiment [8], in experiment [9] and in [10] was “inactive” in each case. Besides, the Potency result in experiment [11] was “inactive”. The max response is 4.27% in [14], -6.13% in experiment [5] and -9.07% (inactive) in [6].

As for `ClCC1CO1` (centres undefined), the outcome in [1] and in experiment [3] was inactive. The Potency result in experiment [13], in [2], in experiment [15], in experiment [8], in experiment [9] and in experiment [10] was “inactive” throughout. Moreover, in experiment [11], the Potency result was “inactive”. Also, the max response in experiment [14] is -12.3%; in [5], -5.61%; in [6], -1.88% (inactive). Moreover, in experiment [7], the activity change % (negative = inhibition) is 1.74% (inactive).

Turning to `C=CCN=C=S`, the outcome in experiment [1], in experiment [3] and in [4] was inactive. Besides, the Potency result in experiment [2], in experiment [15], in experiment [8], in experiment [9], in experiment [10] and in [12] was “inactive” in each case. For the same molecule, in experiment [11], the Potency entry is “inactive”. In addition, the max response in experiment [14] was 2.45%; in experiment [5], -9.62%; in [6] it was 5.52% (inactive).
